According to PubChem BioAssay AID1851 (National Center for Advancing Translational Sciences (NCATS), 2009):
Where “and” joins values, the source holds several entries; their conditions need not be identical. Equal entries are not always repeated. Screen size: about 16,000 compounds; about 2,600 (16%) were called active. Roughly 20% stayed inconclusive and do not appear here. Calls follow the shape of the dose curve; as a rule, active = well fitted curve in the direction sought with a large enough effect; inconclusive = small, poorly fitted or top-dose-only effect, or effect the other way; inactive = no such curve, though single readings can be large or run the other way. A selection follows. Where a structure was tested more than once in an assay, its records may differ in their call.

What follows are compounds tested against Cytochrome P450 2D6 (Homo sapiens) (UniProt P10635) (assay: Cytochrome panel assay with activity outcomes). Details: recombinant CYP, pro-luciferin dealkylation, luminescence, p450-cyp2d6; series mostly up to 57.1 µM.
% is scaled to controls: 0 for no effect and ±100 for the full control effect.

Cytochrome P450 2D6 (Homo sapiens), sequence (P10635 whole entry, looked up): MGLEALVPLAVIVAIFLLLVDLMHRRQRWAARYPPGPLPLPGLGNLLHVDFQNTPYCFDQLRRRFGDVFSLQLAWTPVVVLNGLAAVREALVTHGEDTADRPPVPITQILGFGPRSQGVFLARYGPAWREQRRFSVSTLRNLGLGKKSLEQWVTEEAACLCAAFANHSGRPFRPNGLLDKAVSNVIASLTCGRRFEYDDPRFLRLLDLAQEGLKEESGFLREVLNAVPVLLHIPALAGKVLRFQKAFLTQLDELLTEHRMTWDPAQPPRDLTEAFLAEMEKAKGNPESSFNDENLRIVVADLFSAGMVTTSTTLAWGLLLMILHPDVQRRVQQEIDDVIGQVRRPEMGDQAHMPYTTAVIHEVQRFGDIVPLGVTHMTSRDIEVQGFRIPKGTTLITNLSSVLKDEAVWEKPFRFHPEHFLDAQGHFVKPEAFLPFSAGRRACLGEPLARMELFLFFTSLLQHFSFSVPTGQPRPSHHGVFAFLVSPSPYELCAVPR

AC50, inactive:
COc1cccc(C(=O)n2c(SC)nc3cc4c(cc32)OCCO4)c1, O=C(Oc1ccccc1)N1CCC2(CCCN(c3ccccc3)C2)CC1, Fc1ccc(CSc2ncnc3sc4c(c23)CCCC4)cc1, CN(C)C(N)=NCCC[C@H](N)C(=O)O, Cn1c(SC2CCCCC2=O)nnc1-c1ccncc1 (centres undefined), C[C@H](N)C(=O)O, CCCOC(=O)c1c(NC(=O)/C=C/c2cnn(C)c2C)sc(C(=O)OCC)c1C, COc1ccc(-c2nc3cnc(OC)nc3n(Cc3cccc(OC)c3)c2=O)cc1, Cc1cc(C(=O)O)c(=O)[nH]c1C, COc1ccc(N2CCN(C(=O)CSc3nnc4c5cc(C)ccc5n(C)c4n3)CC2)cc1, Cc1ccc(/C=N/n2c(COc3ccccc3)n[nH]c2=S)s1, CC(=O)Nc1ccc(S(=O)(=O)NCC2CCC(C(=O)N3CCN(c4ccccn4)CC3)CC2)cc1 (centres undefined), CC/C(O)=C(\C#N)c1nnc2n1CCCCC2, CN(C)C(=O)c1ccc(-c2ccc3ncnc(N4CCNCC4)c3c2)cc1, Cc1cccc(-c2n[nH]c([N+](=O)[O-])n2)c1, COc1cccc(NC(=S)NNC(=O)C(C)n2nc(C)c([N+](=O)[O-])c2C)c1 (centres undefined), Cc1ccc(-c2noc(-c3cc4ccccc4oc3=O)n2)cc1, Cn1nnnc1SCC(=O)Nc1ccccc1[N+](=O)[O-], O=C(c1cnccn1)N1CCC2(CC1)CCN(c1ncccn1)CC2, O=C(c1cnccn1)N1CCC[C@@]2(CCN(c3ncccn3)C2)C1, Cc1cc(NC(=O)C2=C(O)c3ccccc3S(=O)(=O)N2C)no1, CN1C(C(=O)Nc2ccccn2)=C(O)c2sccc2S1(=O)=O, CC(=O)NCCNc1nc(-c2ccc(C(=O)N(C)C)cc2)nc2ccccc12, CS(=O)(=O)N1CCC[C@@]2(CCN(C(=O)Nc3ccccc3)C2)C1, CC(=O)NN1C(=O)c2ccc(Oc3cccc([N+](=O)[O-])c3)cc2C1=O, Cc1cc(C)cc(NC(=O)CCc2nc3ccccc3[nH]2)c1, O=C(Nc1cccc(-c2cnc3ccccc3n2)c1)c1ccc(Cl)cc1, Cc1ccc(-n2c(-c3ccccc3)cc(=O)nc2C)cc1, Cc1ccc(S(=O)(=O)n2ccc(-c3cccc(OCc4c(F)cccc4Cl)c3)n2)cc1, Cc1ccc(-n2nnnc2-c2cnc3ccc(Cl)cc3c2-c2ccccc2)cc1, C[C@](N)(Cc1ccc(O)c(O)c1)C(=O)O, COc1cc(/C=C2/C(=N)N3C=CSC3=NC2=O)ccc1OCCCOc1c(C)cccc1C, N#Cc1cccc(NC(=O)N2CC[C@@]3(CCCNC3)C2)c1, c1ccc(-c2ccc3c(c2)c2c4n3CCN=C4CCC2)cc1, COc1cccc(NC(=S)NN2CCN(C)CC2)c1, N.N.O=C(O)C1(C(=O)O)CCC1.[Pt], CCc1cc2c(=O)c(-c3nc4ccccc4[nH]3)coc2cc1OC(=O)N1CCOCC1, Cc1cnc(CNc2cc(-c3ccoc3)ncn2)cn1, CCc1ccc(-c2ccc(C(=O)C(F)(F)F)[nH]2)cc1, O=C1N=C(N2CCOCC2)S/C1=C\C=C/c1ccccc1, Cc1ccc(CSc2nnc(C(F)(F)F)n2Cc2ccc(F)cc2)cc1, CSc1nsc(SC)c1NC(=O)OCC1CCCO1 (centres undefined), COc1ccc(N2C(=O)CCC(C(=O)O)C2c2ccc(F)cc2)cc1 (centres undefined), N#CCCn1c(=O)c(-c2cccs2)nc2cnc(OCc3ccccc3)nc21, COc1ccc2oc(-c3ccc(C)c(NC(=O)c4ccc(N5CCOCC5)c([N+](=O)[O-])c4)c3)nc2c1, Cc1nc2c(C)cccn2c1/C(O)=C1\C(=O)C(=O)N(CCN2CCOCC2)C1c1cccs1 (centres undefined), CCn1c(CC(=O)Nc2ccc(C)cc2)nnc1SCC(=O)Nc1nc(C)cs1, Cc1cccc(CS(=O)(=O)Cc2ccc(C(=O)NCc3ccco3)o2)c1, COc1ccc(S(=O)(=O)NC2(C(F)(F)F)N=C3SCCN3C2=O)cc1 (centres undefined), N#CCCn1c(=O)c(-c2ccccc2)nc2cnc(Oc3cccc(Cl)c3)nc21, COCCn1c(=O)c(-c2ccccc2)nc2cnc(Nc3ccccc3)nc21, COc1cccc(Cn2c(=O)c(CCc3ccccc3)nc3cnc(OC)nc32)c1, COc1ccc(NC(=O)CN2CCN(CC(=O)Nc3ccccc3Cl)CC2)cc1, CCCCc1c2ccccc2nc2[nH]c3ccccc3c12, CC(=O)O[C@]1(C(C)=O)CC[C@@H]2[C@@H]3C=C(C)C4=CC(=O)CC[C@@]4(C)[C@H]3CC[C@]21C, COc1ccc(NS(=O)(=O)c2ccc(NC(=O)c3cnn4c(C(F)F)cc(-c5ccc(C)cc5)nc34)cc2)cc1, Cc1nnc(NC(=O)CSc2ncnc3c2cnn3-c2ccccc2C)s1, Nc1ncnc2c1ncn2[C@@H]1CCCO1, CC[C@H]1C2=C3C(CC[C@H]4C(OC)OC[C@](C)([C@@H]34)N(C(=O)OC(C)(C)C)C2)C(CO)C1CO (some centres undefined), CCOc1ccc(NC(=O)Cn2nnc(C(=O)NCc3ccccc3OC)c2N)cc1, Cc1cc(C)n(C(=O)c2cc3c(s2)CCCC3)n1, CS(=O)(=O)N(Cc1cc2ccccc2[nH]c1=O)C1CCCCC1, COc1ccc(N2CCN(Cc3nc4c(c(=O)n(C)c(=O)n4C)n3CC(C)=O)CC2)cc1, COc1ccccc1Nc1nc(-c2sc(NC(=O)c3ccc([N+](=O)[O-])cc3)nc2C)cs1, Cc1cc(N2CCN(c3nc4ccccc4s3)CC2)n2ncnc2n1, COc1ccc([N+](=O)[O-])cc1NC1C2CC3CC(C2)CC1C3 (centres undefined), Cc1ccc(-n2cnc(=O)c3cccnc32)cc1, COCC(=O)N1CCC2(CC1)CCN(C(=O)Nc1ccc(OC)cc1)CC2, COC(=O)c1nn(-c2ccccc2)c(-c2ccccc2)c1C(=O)c1ccccc1, N#CCCn1cc(/C=N/O)c(-c2ccc(Cl)cc2)n1, CCOc1ccc(-c2nnc3ccc(SC)nn23)cc1, CC(=O)C[C@H](c1ccc([N+](=O)[O-])cc1)c1c(O)c2ccccc2oc1=O, CCCC[C@@H]1C[C@H]1C(NC(=O)c1cccs1)c1ccccc1C(F)(F)F (some centres undefined), Cc1ccc(C(=O)C(OC(=O)COc2ccccc2C)c2ccccc2)cc1 (centres undefined), Cc1ccc(OC(=O)N2CCOCC2)cc1, Cc1ccc(S(=O)(=O)N2CCN(C(=O)C3COc4ccccc4O3)CC2)cc1C (centres undefined)

AC50, 2 µM (active) and inactive:
CC(C)N(CCC(=O)c1ccc2ccccc2c1)Cc1ccccc1

AC50, active:
COc1cc(CNCc2ccccn2)ccc1OCc1ccc(Cl)cc1Cl 12.6 µM, C/C(=N\NC(=O)CSCc1ccc(Cl)cc1)c1ccc2c(c1)OCCO2 0.562 µM, Cc1cc(Cl)ccc1NC(=O)CN1CCC(C(O)(c2ccccc2)c2ccccc2)CC1 14.1 µM, COc1ccccc1CN1CCCC2(CCN(S(C)(=O)=O)CC2)C1 0.0631 µM, Cc1ccc(-c2nn(-c3ccccc3)cc2CSC(=N)N)cc1 0.251 µM, CC(=O)OC[C@@H]1O[C@@H](O/N=C2/C[C@@H](O)[C@@H](O)[C@@H]3[C@@H]4C(=O)N(Cc5ccc6c(c5)OCO6)C(=O)[C@H]4CC[C@H]23)[C@H](OC(C)=O)[C@H](OC(C)=O)[C@@H]1OC(C)=O 3.16 µM, C[C@@H](C(=O)Nc1ccc2ccccc2c1)[C@H]1C[C@]1(C)[C@H](NP(=O)(c1ccccc1)c1ccccc1)c1ccccc1 0.794 µM, CCNc1ncc2nc(-c3ccccc3)c(=O)n(CCc3ccccc3)c2n1 10 µM, COc1ccccc1CNc1ccnc(-c2ccoc2)n1 15.8 µM, CCOC(=O)c1cccc(NC(=O)COc2ccc([N+](=O)[O-])cc2)c1 1.41 µM, Cc1ccc(NC(=O)CSCC(=O)Nc2ccc(N3CCOCC3)c(Cl)c2)cc1 14.1 µM, O=C(NC1CCCCC1)C(c1cccs1)N(C(=O)C(F)(F)F)c1ccccc1 (centres undefined) 10 µM, CCNc1ncc2nc(-c3cc(F)cc(F)c3)c(=O)n(-c3ccccc3)c2n1 0.1 µM, COc1cccc(N(CC(=O)Nc2cccc(C(C)=O)c2)S(C)(=O)=O)c1 0.141 µM, COc1cccc(-c2nccc(NCc3ccccc3)n2)c1 1 µM, COc1ccc2[nH]cc(CCNc3ncnc4ccc(-c5cccnc5)cc34)c2c1 7.94 µM, CC(C)NC1(C(N)=O)CCN(Cc2ccccc2)CC1 0.631 µM, Cc1ccc(CN2CC34C=CC(O3)C(C(=O)NCc3ccc5c(c3)OCO5)C4C2=O)cc1 (centres undefined) 14.1 µM

AC50, inactive and 25.1 µM (active):
CN1C(C(=O)Nc2ccccn2)=C(O)c2ccccc2S1(=O)=O

activity, negative = inhibition, inactive:
O=C1CC[C@H](NC(=O)c2ccccc2)C(=O)N1 1.49% [at 11.4 µM], CC1(C)S[C@@H]2[C@H](NC(=O)[C@@H](NC(=O)N3CCNC3=O)c3ccccc3)C(=O)N2[C@H]1C(=O)O -1.37% [at 25.6 µM], NS(=O)(=O)c1ccc(N=Nc2c(O)c(C(=O)O)cc3ccccc23)cc1 14.9% [at 11.4 µM], NC(N)=NC[C@@H]1CCCCCCN1 5.74% [at 11.4 µM], COc1ccc(-c2cnnc(CCCn3ccnc3-c3ccccc3)n2)cc1 -4.95% [at 11.4 µM], C[C@@H](c1ccccc1)N1C(=O)[C@H]2[C@H]3[C@H](O)[C@H](O)C/C(=N/OCc4ccccc4)[C@H]3CC[C@@H]2C1=O 6.68% [at 11.4 µM], NC(=O)NC(=O)[C@H]1CCCC[C@@H]1C(=O)O -4.03% [at 11.4 µM], CCCn1cnc2c(SCC(=O)O)nc(N)nc21 7.62% [at 11.4 µM]
